Compound activity as filed in PubChem BioAssay.
Many of the other results were omitted from the sample, so hits are more common in it than they were.
L3MBTL1 inh – blocks human L3MBTL1 | AID 485360 | 230,000 compounds, 0.66% hits | AlphaScreen L3MBTL1–H3K9me1 peptide binding | Potency, µM (doses to about 57.1 µM), without a hit: top-dose activity, negative = inhibition, actives largely listed as inhibitors; also: nearly all actives have a fitted effect of over 60% in size
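First, the protein-peptide complex forms for 30 min at room temperature (L3MBTL1 50 nM, biotinylated H3K9me1 peptide 75 nM). Next, compounds are pin-transferred and incubated 30 min. Finally, AlphaScreen beads are added and read after 30 min.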
RGS12 GoLoco inh – blocks human Gai1 binding to RGS12 GoLoco peptide, red readout; P63096; Gai1:RGS12 GoLoco peptide FP, rhodamine, 10 min; Potency, µM (top dose mostly 61.6 µM), inactives show at the highest dose activity, negative = inhibition, most hits filed as inhibitors; 230,000 compounds, 0.44% hits; AID 880; active = well fitted inhibition curve with a large enough effect, not every such curve was filed as active; inactive = no such curve, though single readings can be large or run the other way; also: nearly all actives have a fitted effect of over 30% in size
KDM4E inh – blocks human JMJD2E demethylase activity; AID 2147; Potency, µM (top dose mostly 57.1 µM), inactives show top-dose activity change, negative = inhibition, most hits filed as inhibitors; JMJD2E catalytic domain, FDH-coupled NADH fluorescence (FDH is formaldehyde dehydrogenase); 230,000 compounds, 1.6% hits; B2RXH2; active = well fitted inhibition curve with a large enough effect, not every such curve was filed as active; inconclusive = small, poorly fitted or top-dose-only effect, or another doubt; inactive = no such curve, though single readings can be large or run the other way;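 also: 0% = wells with enzyme and -100% = buffer wells without enzyme; nearly all actives have a fitted effect of over 50% in size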
Target sequence (B2RXH2 1-337 limits assumed): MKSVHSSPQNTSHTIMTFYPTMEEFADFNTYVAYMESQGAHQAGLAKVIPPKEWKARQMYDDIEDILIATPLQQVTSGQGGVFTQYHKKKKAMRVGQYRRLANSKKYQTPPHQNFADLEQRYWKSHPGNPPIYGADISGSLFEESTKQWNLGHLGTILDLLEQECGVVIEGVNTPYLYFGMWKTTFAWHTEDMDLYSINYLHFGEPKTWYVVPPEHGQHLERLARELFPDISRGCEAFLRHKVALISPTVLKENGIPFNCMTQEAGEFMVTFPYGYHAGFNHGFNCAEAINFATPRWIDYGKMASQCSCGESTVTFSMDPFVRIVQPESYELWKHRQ
APE1 inh – APE1 (human) endonuclease inhibition. P27695. recombinant APE1, TAMRA/BHQ-2 abasic DNA cleavage fluorescence. Potency, µM (doses to about 65.8 µM), without a hit: top-dose activity change, negative = inhibition, hits mostly inhibitors. 350,000 compounds, 0.35% hits;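 also: plate controls were vehicle for no effect and reference inhibitor for full effect; nearly all actives have a fitted effect of over 55% in size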
Target sequence (P27695 whole entry, looked up): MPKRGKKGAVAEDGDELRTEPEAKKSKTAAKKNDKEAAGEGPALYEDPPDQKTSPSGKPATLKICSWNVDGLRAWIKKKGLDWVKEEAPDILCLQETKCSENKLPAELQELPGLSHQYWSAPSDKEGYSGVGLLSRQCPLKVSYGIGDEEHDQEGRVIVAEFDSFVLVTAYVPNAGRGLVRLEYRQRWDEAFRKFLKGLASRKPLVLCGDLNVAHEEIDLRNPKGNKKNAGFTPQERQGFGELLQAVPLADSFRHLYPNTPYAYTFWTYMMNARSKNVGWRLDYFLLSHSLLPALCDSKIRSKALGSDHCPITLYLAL
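Quantitative HTS: incision of a TAMRA/BHQ-2 double-stranded substrate bearing a tetrahydrofuran abasic site by 0.75 nM APE1 raises fluorescence. Substrate 50 nM final, added after 15 min compound preincubation at room temperature; progress as third-minus-first kinetic read difference.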
BLM inh – inhibitors of human Bloom syndrome helicase BLM; AID 2528; recombinant BLM DNA unwinding, fluorescence dequenching; Potency, µM (top dose mostly 56.1 µM), inactives show at the top dose activity change, negative = inhibition, usual class: inhibitors; 350,000 compounds, 0.2% hits; P54132;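 also: plate controls were vehicle for no effect and no enzyme for full effect; nearly all actives have a fitted effect of over 35% in size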
RECQ1 inh – RECQ1 (human) helicase inhibition; RECQ1 DNA unwinding, red fluorescence kinetic read; Potency, µM (highest dose often 57.3 µM), without a hit: at the highest dose activity, negative = inhibition, hits mostly inhibitors; 240,000 compounds, 0.54% hits; AID 2549;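 also: plate controls were vehicle for no effect and no enzyme for full effect; nearly all actives have a fitted effect of over 30% in size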
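RECQ1T1 50 nM; forked duplex (20 bp + 30-nt ss tails) 200 nM, ATP 2 mM final; pH 8.0, 2 mM MgCl2, 2.5 ug/ml poly(dI-dC); 15 min compound preincubation; discontinuous kinetic read over 2 h at RT.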
* marks the source's active call; other numbers are inactive results; i = inactive; ? = inconclusive; nt = no result shown; ! = not confirmed by another sample; [ ] = remark or other dose. Unless noted, calls follow the shape of the dose curve; as a rule, active = well fitted curve in the direction sought with a large enough effect; inconclusive = small, poorly fitted or top-dose-only effect, or another doubt; inactive = no such curve, though single readings can be large; an effect the other way counts as inactive or inconclusive. Unless noted, % is scaled to controls: 0 for no effect and ±100 for the full control effect; potency is read from the fitted curve at half-maximal effect.

SMILES	L3MBTL1 inh	RGS12 GoLoco inh	KDM4E inh	APE1 inh	BLM inh	RECQ1 inh
CCCC(=O)N(C1CC(C)C(C#N)(C#N)C1(C#N)C#N)N(C)C (stereo not drawn)	-5.4%	11.2µM*	4.1%	4.8%	11.8%	-0.7%
COc1ccc(F)c(Cn2cnc3c(cnn3C(C)(C)C)c2=O)c1Cl	nt	nt	nt	-5.6%	nt	nt
O=C(O)/C=C\C(=O)Nc1ccc2c(c1)C(=O)c1cc(F)ccc1-2	nt	3.8%[14.2 µM]	nt	nt	nt	nt
O=c1ccc(N=Nc2ccccc2)ccc1O	-11.4%	2.9%	5.62µM*	-5.5%	-4.8%	-3.2%
N#Cc1c(NC(=O)COC(=O)c2ccc(O)cc2O)sc2c1CCC2	?	nt	nt	11.9µM*	nt	nt
CCC[C@@H]1C[C@@H](C(=O)N[C@@H]([C@H]2O[C@H](SC)[C@H](OP(=O)(O)O)[C@@H](O)[C@H]2O)[C@H](C)Cl)N(C)C1	nt	nt	nt	-3.3%	nt	nt
Cc1ccc(OCC(=O)N(Cc2sccc2C)C2CCS(=O)(=O)C2)cc1 (stereo not drawn)	nt	nt	nt	nt	1.5%	nt
COC(=O)c1cc(O)c(O)c(O)c1	?	-1.7%	15.8µM*	14.1µM*	0.8%	-0.5%
CN1C=C/C(=C\c2cc[n+](C)c3ccccc23)c2ccccc21	nt	-18.7%	3.98µM*	2.5%	?	-7.0%
O=C1C2C(C(=O)N1/N=C/c1cc([N+](=O)[O-])ccc1O)C1C=CC2C12CC2 (stereo not drawn)	-5.5%	7.6%	-0.6%	3.0%	-0.7%	-0.7%
COCC(=O)N1CCC2(CCCN(C(=O)Nc3ccc(OC)cc3)C2)CC1	nt	1.9%	nt	4.8%	1.0%	-7.1%
CCCC(=O)NC(C)c1nc2ccccc2n1Cc1ccccc1 (stereo not drawn)	nt	nt	nt	nt	-1.0%	nt
O=C(O)c1cccc(-c2ccc3c(c2)OCO3)c1	nt	nt	nt	10.6%	-4.4%	nt
Nc1cc2nsnc2cc1Br	15.8µM*	4.6%	20.9%	?	3.98µM*	?
O=C(Nc1cc(C(F)(F)F)ccc1Cl)c1noc2c1CCCCC2	nt	nt	nt	nt	-4.6%	nt
Cn1cnc2c(N3CCCCC3)nccc21	-7.6%	-5.2%	?	-2.1%	-2.3%	3.0%
CO/N=C(\C(=O)N[C@@H]1C(=O)N2C(C(=O)OCOC(=O)C(C)(C)C)=C(/C=C\c3scnc3C)CS[C@H]12)c1csc(N)n1	nt	nt	nt	-3.1%	nt	nt
O=C1C2C(C(=O)N1/N=C/c1cc([N+](=O)[O-])c(O)cc1O)C1C=CC2C12CC2 (stereo not drawn)	31.6µM*	-4.4%	-9.6%	?	-9.4%	?
CC/C=C\C/C=C\C/C=C\C/C=C\C/C=C\C/C=C\CCC(=O)NCC(=O)O	nt	5.2%	-1.3%	-0.8%	-10.1%	-7.5%
C/C(=N/NC(=O)c1cc2ccccc2cc1O)C1C(=O)c2ccccc2C1=O	nt	12.5%	?	?	28.2µM*	?
O=C(NN=C1CCCC1)c1cc(O)cc(O)c1	nt	nt	nt	10.6µM*	-7.3%	nt
COc1cccc([C@@H]2Oc3ccc(Br)cc3C(=O)[C@H]2OC(=O)NS(=O)(=O)c2ccc(C)cc2)c1	nt	-3.1%	2.9%	-5.1%	0.4%	-3.1%
CC(C)(C)n1ncc2c(=O)n(Cc3ccccc3Cl)cnc21	nt	nt	nt	1.2%	nt	nt
Cc1ccc(NNS(=O)(=O)c2ccc(C)cc2)cc1	5.1%	-41.7%	17.8µM*	-2.0%	-11.0%	-4.9%
O=S(=O)(Nc1cc(Sc2cccc3cccnc23)c(O)c2ccccc12)c1ccccc1	?	-10.5%	28.2µM*	?	-16.5%	-10.5%
SMILES	L3MBTL1 inh	RGS12 GoLoco inh	KDM4E inh	APE1 inh	BLM inh	RECQ1 inh
Cc1cc2nc3s/c(=C/c4ccc(-c5ccccc5C(=O)O)o4)c(=O)n3c2cc1C	nt	nt	nt	-27.1%	-6.1%	nt
Cc1ccc(C(=O)OC[C@H]2O[C@H](Cl)C[C@@H]2OC(=O)c2ccc(C)cc2)cc1	nt	1.8%	7.4%	17.2%	2.0%	-5.8%
S=c1cnc2ccccc2[nH]1	2.5%	-20.1%	11.2µM*	1.9%	-2.6%	i
CSc1nnc2c(n1)OC(c1cccc(O)c1Cl)Nc1ccccc1-2 (stereo not drawn)	nt	nt	nt	nt	-1.0%	nt
COc1cc(CNc2ccc(N3CCOCC3)cc2)ccc1OCC(=O)NC(C)(C)C	-10.1%	nt	nt	-4.7%	-11.3%	nt
c1ccc(C2CNCCc3ccccc32)cc1 (stereo not drawn)	nt	nt	nt	23.1%	-1.9%	nt
C[C@H]1Cc2c(COc3ccccc3)nc3c(c2CO1)CN(C(=O)Cc1cccs1)CC3	nt	11.5%[14.2 µM]	-3.6%[11.4 µM]	-2.1%[12.4 µM]	-3.9%[12.4 µM]	-8.5%[11.5 µM]
Cc1cccc(C2c3[nH]c4ccccc4c3CCN2Cc2cccn2-c2ncccn2)c1 (stereo not drawn)	-17.5%	19.8%	31.6µM*	-7.8%	-11.3%	-13.0%
O=C(N/N=C/c1cn(Cc2ccccc2)c2ccccc12)c1cc(O)cc(O)c1	nt	nt	nt	15µM*	-14.9%	nt
CCn1c(C)[n+](CCOC(C)=O)c2cc(Cl)c(Cl)cc21	5.4%	9.3%	15.8µM*	25.9%	3.9%	i
O=C(Nc1ccc(Cl)cc1)NC1CCCc2ccccc21 (stereo not drawn)	2.1%	3.7%	-3.0%	-2.1%	-1.1%	-2.0%
CCCCCn1c(N)c(-c2nc3ccccc3o2)c2c([N+](=O)[O-])nn(CC)c(=O)c21	-6.3%	36.2%	-3.4%	4.3%	-26.7%	-4.5%
C/C(=N\NC(=O)c1cc2ccccc2cc1O)c1cc2ccccc2o1	-28.7%	25.1µM*	-13.3%	-4.6%	-22.2%	?
CCOc1cc(CNC(=O)c2cc(-c3ccccc3)n[nH]2)cc(OCC)c1OCC	nt	nt	nt	nt	0.4%	nt
CC1=NN(c2nc3ccccc3[nH]2)C(=O)C1Cc1ccccc1 (stereo not drawn)	20µM*	6.0%	?	?	-1.5%	-6.8%
O=C(c1cc(Br)c(Br)s1)N1CCOCC1	12.6%	nt	nt	17.9%	nt	nt
CCN1C(=O)[C@H]2[C@H]3[C@H](O)[C@H](O)C/C(=N/OC[C@@H]4O[C@H](c5ccccc5)C=C[C@@H]4Oc4ccc(OC)cc4)[C@@H]3CC[C@@H]2C1=O	nt	nt	nt	38.0%[12.4 µM]	2.6%[12.4 µM]	-9.9%[11.5 µM]
COc1cc([N+](=O)[O-])cc(/C=N/NC(=O)C(C)Nc2cccc3ccccc23)c1O (stereo not drawn)	-18.5%	4.9%	4.47µM*	-2.0%	-21.3%	4.8%
O=C(N/N=C/c1cc(Br)c(Br)o1)c1ccc2c(c1)OCCO2	?	58.3%	?	31.6µM*	3.4%	?
CN1CCN(C(=O)c2ccc3c(=O)n(Cc4ccco4)c(=S)[nH]c3c2)CC1	nt	6.7%	-1.5%	0.7%	1.0%	i
COC(=O)[C@@H]1C[C@@]2(O)[C@H](O)[C@H](O)[C@H](O)C[C@H]2N1Cc1ccc(-c2ccccc2)cc1	nt	4.1%	8.91µM*!	-2.2%	2.0%	0.4%
CN=c1scc(-c2ccco2)n1/N=C/c1ccc(O)c(O)c1	nt	1.5%	25.1µM*	?	-19.5%	-15.3%
Fc1ccccc1C1CC(c2ccco2)=Nc2ccccc2S1 (stereo not drawn)	nt	2.2%	28.2µM*	-0.2%	1.2%	?
